Assay results taken from the supplement of paper PMC10849652.
For some of these results: About 7,900 targets were measured; listed, in parts, are those with a hit and a random draw of the rest. For some of these results: About 0.6% of all pairs of compound and target were hits. For some of these results: Of roughly 8,800 targets only a part is listed; those with a hit were picked by preference. For some of these results: About 0.5% of all pairs of compound and target were hits.

What was measured:
[1] = compound: C1=CC=C(C=C1)[C@H](COC2=CC3=C(C=C2)NC(=O)N3)NC(=O)C4=CC=CN(C4=O)CC5=CC(=C(C=C5)F)F; experiment: log2 fold change, soluble protein after heating vs DMSO (PISA); higher = thermal stabilisation; K562 cells, 10 uM, 30 min; active = over 0.2 and 3.5 SD of the protein, either way, in both replicates (recomputed)
Procedure, shortened: (§1)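 K562 cells at 2×10^6 cells/mL were exposed to 10 μM compound for 30 min, then aliquots were heated for 3 min across 48°C-58°C, pooled, and extracted in PBS containing 0.5% NP-40 at 4°C. The supernatant after 21,000xg for 90 min was taken as soluble protein and measured by TMTpro 16plex LC-MS/MS with channel sums equalised. Thermal stability is reported relative to control samples, with values from duplicates. Fold changes are given on a log2 scale.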

[2] = compound: CC1=C(SC2=C1C(=N[C@H](C3=NN=C(N32)C)CC(=O)N)C4=CC=C(C=C4)Cl)C; experiment: as above
Procedure, shortened: as §1

[3] = compound: CC1=C2C(=CC=C1)N=C(N(C2=O)C3=CC=CC=C3C)CN4C=NC5=C(N=CN=C54)N; experiment: as above
Procedure, shortened: as §1

[4] = compound: Cc1sc2c(c1C)C(c1ccc(Cl)cc1)=N[C@@H](CC(=O)OC(C)(C)C)c1nnc(C)n1-2; experiment: as above
Procedure, shortened: as §1

[5] = compound: c1ccc([C@@H]2C[C@H]2NC2CCNCC2)cc1; experiment: as above
Procedure, shortened: as §1

[6] = compound: C1=CC=C(C=C1)[C@H](COC2=CC3=C(C=C2)NC(=O)N3)NC(=O)C4=CC=CN(C4=O)CC5=CC(=C(C=C5)F)F; experiment: log2 fold change, soluble protein after heating vs DMSO (PISA); higher = thermal stabilisation; K562 lysate, 10 uM; active = over 0.2 and 3.5 SD of the protein, either way, in both replicates (recomputed)
Procedure, shortened: (§2)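 Pellets of K562 cells were dounce-homogenised in PBS pH 7.4 with 1 mM MgCl2, and the crude extract was held at 1 mg/mL protein for a 30 min treatment with 10 μM compound. Aliquots were heated for 3 min over 48°C-58°C and pooled before NP-40 was added to 0.5% at 4°C. The supernatant from 21,000xg for 90 min was quantified by TMTpro 16plex LC-MS/MS with channel sums equalised. Values are reported from duplicates as log-two fold change in thermal stability relative to solvent controls.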

[7] = compound: CC1=C(SC2=C1C(=N[C@H](C3=NN=C(N32)C)CC(=O)N)C4=CC=C(C=C4)Cl)C; experiment: as above
Procedure, shortened: as §2

[8] = compound: Cc1sc2c(c1C)C(c1ccc(Cl)cc1)=N[C@@H](CC(=O)OC(C)(C)C)c1nnc(C)n1-2; experiment: as above
Procedure, shortened: as §2

[9] = compound: c1ccc([C@@H]2C[C@H]2NC2CCNCC2)cc1; experiment: as above
Procedure, shortened: as §2

[10] = compound: CC1=C2C(=CC=C1)N=C(N(C2=O)C3=CC=CC=C3C)CN4C=NC5=C(N=CN=C54)N; experiment: as above
Procedure, shortened: as §2

Measured: log2 fold change

ZNF622 (UniProt Q969S3)
inactive: [1] -0.028 | [2] 0.033 | [3] 0.073 | [4] -0.016 | [5] -0.049

ABRACL (UniProt Q9P1F3)
inactive: [6] 0.052 | [7] -0.221 | [8] 0.054 | [9] 0.075

ZFAND6 (UniProt Q6FIF0)
inactive: [1] 0 | [2] -0.015 | [3] 0.042 | [4] -0.143 | [5] 0.004

ANP32E isoform 3 (UniProt Q9BTT0)
inactive: [6] 0.003 | [7] 0.09 | [10] 0.015 | [9] -0.39

ARHGEF1 (UniProt M0QZR4)
inactive: [6] -0.046 | [7] 0.006 | [10] -0.017 | [8] -0.017 | [9] 0.004

ZNF143 (UniProt P52747)
inactive: [1] 0.015 | [2] -0.013 | [3] -0.022 | [4] 0.064 | [5] 0.107

AP3D1 isoform 2 (UniProt O14617)
inactive: [10] -0.009 | [9] 0.061

ZFAND5 (UniProt O76080)
inactive: [1] -0.025 | [2] -0.21 | [3] -0.129 | [4] -0.024 | [5] 0.143

ZBTB43 (UniProt O43298)
inactive: [1] -0.105 | [2] 0.013 | [3] 0.055 | [4] -0.097 | [5] -0.08

ZMYM1 (UniProt Q5SVZ6)
inactive: [1] 0.077 | [2] 0.082 | [3] -0.144 | [4] -0.012 | [5] -0.011

ARHGEF2 (UniProt V9GYF0)
inactive: [10] 0.098 | [8] 0.105

ABCD3 (UniProt P28288)
inactive: [6] 0.178 | [7] -0.094 | [10] 0.016 | [8] 0.013 | [9] 0.01

ACVR1 (UniProt Q04771)
Chain of UniProt Q04771 (Q04771 whole entry, looked up): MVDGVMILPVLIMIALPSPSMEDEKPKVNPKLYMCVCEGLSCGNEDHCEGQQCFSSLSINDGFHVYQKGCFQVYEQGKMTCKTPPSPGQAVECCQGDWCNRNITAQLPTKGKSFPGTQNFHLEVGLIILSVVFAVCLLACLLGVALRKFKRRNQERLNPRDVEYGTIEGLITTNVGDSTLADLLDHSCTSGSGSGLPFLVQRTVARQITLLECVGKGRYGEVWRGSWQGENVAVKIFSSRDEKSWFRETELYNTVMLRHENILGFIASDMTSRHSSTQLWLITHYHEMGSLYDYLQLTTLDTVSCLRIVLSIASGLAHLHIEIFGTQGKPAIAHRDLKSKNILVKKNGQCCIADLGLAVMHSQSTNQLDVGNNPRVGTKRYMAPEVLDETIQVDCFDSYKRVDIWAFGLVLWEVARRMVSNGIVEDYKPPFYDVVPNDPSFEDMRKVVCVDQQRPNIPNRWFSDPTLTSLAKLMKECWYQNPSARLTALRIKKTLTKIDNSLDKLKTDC
inactive: [6] -0.052 | [7] -0.055 | [8] -0.102 | [9] -0.126

ZYG11B (UniProt Q9C0D3)
inactive: [1] 0.057 | [2] 0.086 | [3] 0.011 | [4] -0.02 | [5] 0.044

YIPF6 (UniProt Q96EC8)
inactive: [1] 0.062 | [2] -0.04 | [3] 0.114 | [4] 0.103 | [5] 0.015

ACLY isoform 2 (UniProt P53396)
Chain of UniProt P53396 (P53396 whole entry, looked up): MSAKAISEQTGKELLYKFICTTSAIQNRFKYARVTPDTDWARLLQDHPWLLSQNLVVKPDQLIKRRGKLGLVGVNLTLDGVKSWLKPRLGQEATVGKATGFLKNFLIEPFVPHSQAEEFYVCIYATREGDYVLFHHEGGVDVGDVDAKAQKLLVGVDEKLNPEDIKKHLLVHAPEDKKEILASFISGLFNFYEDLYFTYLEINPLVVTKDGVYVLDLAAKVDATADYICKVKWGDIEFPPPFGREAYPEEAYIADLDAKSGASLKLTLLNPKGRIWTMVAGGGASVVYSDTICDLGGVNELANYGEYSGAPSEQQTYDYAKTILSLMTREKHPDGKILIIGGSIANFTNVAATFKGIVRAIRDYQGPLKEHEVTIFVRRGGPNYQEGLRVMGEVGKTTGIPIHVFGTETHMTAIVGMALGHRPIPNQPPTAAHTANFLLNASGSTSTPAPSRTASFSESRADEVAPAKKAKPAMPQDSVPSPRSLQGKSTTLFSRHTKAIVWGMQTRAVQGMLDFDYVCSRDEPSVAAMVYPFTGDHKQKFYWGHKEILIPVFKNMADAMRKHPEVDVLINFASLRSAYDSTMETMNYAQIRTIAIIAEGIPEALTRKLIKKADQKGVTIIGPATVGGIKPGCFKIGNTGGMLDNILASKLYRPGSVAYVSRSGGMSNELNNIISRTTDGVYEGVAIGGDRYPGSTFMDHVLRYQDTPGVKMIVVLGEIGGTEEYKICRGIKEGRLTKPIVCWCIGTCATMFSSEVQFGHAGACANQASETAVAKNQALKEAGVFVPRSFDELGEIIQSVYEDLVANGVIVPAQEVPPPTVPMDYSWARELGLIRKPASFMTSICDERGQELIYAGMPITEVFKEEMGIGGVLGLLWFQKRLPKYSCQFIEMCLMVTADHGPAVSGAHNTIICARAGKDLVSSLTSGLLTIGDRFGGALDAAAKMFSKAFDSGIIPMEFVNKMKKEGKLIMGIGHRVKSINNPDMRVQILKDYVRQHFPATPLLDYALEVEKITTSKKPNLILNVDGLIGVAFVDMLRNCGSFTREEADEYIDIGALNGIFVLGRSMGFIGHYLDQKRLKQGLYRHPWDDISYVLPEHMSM
inactive: [6] 0.099 | [7] -0.01 | [10] 0.023 | [9] -0.325

ALG13 isoform 2 (UniProt Q9NP73)
inactive: [9] -0.109

ACAT1, A0A5F9ZHJ0
inactive: [9] -0.06

AIF1L (UniProt Q9BQI0)
inactive: [6] 0.072 | [7] -0.031 | [8] 0.049 | [9] -0.022

AP5B1 (UniProt Q2VPB7)
inactive: [6] 0.079 | [7] -0.023 | [8] -0.044 | [9] -0.003

ANP32E (UniProt Q9BTT0)
inactive: [6] 0.043 | [7] -0.005 | [10] -0.053 | [8] -0.038 | [9] 0.026

ALDH3A1 (UniProt P30838)
inactive: [8] -0.209 | [9] -0.339

ANKRD44 isoform 2 (UniProt Q8N8A2)
active: [9] -1
inactive: [6] -0.032 | [7] -0.045 | [10] 0.019

AGGF1 (UniProt Q8N302)
inactive: [6] 0.042 | [7] 0.049 | [10] 0.024 | [9] -0.149

AGPAT2 (UniProt O15120)
inactive: [10] -0.11 | [9] 0.034

ZDHHC20 (UniProt Q5W0Z9)
inactive: [1] -0.023 | [2] -0.001 | [3] -0.047 | [4] -0.061 | [5] 0.067

ALKBH1 (UniProt Q13686)
inactive: [10] -0.036 | [8] -0.001 | [9] 0.051

ALDH18A1 isoform 2 (UniProt P54886)
inactive: [10] 0.229 | [8] -0.068

YLPM1 (UniProt P49750)
inactive: [1] -0.092 | [2] 0.11 | [3] 0.104 | [4] 0.005 | [5] -0.052

AMDHD2 (UniProt Q9Y303)
inactive: [10] 0.039 | [9] 0.095

ACYP2 (UniProt P14621)
Chain of UniProt P14621 (P14621 whole entry, looked up): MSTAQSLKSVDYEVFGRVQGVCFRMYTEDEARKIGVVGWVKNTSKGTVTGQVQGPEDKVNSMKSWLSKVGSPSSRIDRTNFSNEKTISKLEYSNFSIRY
inactive: [6] -0.061 | [7] -0.032 | [10] 0.011 | [9] 0.118

ACADM isoform 2 (UniProt P11310)
Chain of UniProt P11310 (P11310 whole entry, looked up): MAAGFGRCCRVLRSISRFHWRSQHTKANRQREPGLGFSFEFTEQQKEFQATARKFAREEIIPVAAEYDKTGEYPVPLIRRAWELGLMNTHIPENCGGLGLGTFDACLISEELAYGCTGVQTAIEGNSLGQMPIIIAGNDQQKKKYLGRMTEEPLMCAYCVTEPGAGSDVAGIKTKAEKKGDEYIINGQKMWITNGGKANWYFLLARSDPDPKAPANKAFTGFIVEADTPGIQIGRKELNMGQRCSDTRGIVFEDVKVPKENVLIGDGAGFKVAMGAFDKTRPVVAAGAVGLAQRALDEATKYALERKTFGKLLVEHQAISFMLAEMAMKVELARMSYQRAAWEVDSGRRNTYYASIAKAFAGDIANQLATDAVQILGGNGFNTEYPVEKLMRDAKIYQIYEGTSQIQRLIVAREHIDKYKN
inactive: [6] -0.071 | [7] -0.035 | [10] 0.043 | [8] 0.017 | [9] 0.013

ANKRD30A (UniProt Q9BXX3)
inactive: [6] -0.04 | [7] -0.051 | [8] -0.03 | [9] 0.064

ZFPL1 (UniProt O95159)
inactive: [1] 0.09 | [2] 0.084 | [3] 0.063 | [4] -0.042 | [5] -0.032

ZEB2 (UniProt O60315)
inactive: [1] -0.125 | [3] 0.137 | [4] 0.368

ZC3H18 (UniProt Q86VM9)
Chain of UniProt Q86VM9 (Q86VM9 whole entry, looked up): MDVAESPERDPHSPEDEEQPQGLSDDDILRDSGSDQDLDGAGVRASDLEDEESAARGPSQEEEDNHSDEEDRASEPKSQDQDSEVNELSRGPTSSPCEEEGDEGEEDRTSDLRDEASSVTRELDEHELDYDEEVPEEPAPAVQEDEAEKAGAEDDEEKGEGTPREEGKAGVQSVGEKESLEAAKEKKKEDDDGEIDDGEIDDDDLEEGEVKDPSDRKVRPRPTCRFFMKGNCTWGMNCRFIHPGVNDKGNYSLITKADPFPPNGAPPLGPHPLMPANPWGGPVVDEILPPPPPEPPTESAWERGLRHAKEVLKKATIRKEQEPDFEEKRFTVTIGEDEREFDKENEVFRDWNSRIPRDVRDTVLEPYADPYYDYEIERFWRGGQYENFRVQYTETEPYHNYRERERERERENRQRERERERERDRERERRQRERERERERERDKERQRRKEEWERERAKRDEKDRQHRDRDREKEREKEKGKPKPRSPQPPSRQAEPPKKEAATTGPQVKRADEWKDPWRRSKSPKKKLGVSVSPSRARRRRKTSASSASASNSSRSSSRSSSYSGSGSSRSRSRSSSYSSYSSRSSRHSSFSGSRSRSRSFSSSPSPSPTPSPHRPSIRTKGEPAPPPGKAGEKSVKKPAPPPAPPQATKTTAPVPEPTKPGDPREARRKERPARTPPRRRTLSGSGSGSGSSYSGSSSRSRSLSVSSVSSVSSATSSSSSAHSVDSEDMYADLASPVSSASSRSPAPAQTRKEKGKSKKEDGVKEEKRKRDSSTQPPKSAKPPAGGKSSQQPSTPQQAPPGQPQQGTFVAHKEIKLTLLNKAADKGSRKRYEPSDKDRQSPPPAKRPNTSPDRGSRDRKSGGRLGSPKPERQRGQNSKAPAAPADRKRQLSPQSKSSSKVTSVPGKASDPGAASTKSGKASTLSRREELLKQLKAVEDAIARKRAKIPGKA
inactive: [1] 0.032 | [2] -0.031 | [3] 0.035 | [4] 0.021 | [5] 0.047

ZNF217 (UniProt O75362)
Chain of UniProt O75362 (O75362 whole entry, looked up): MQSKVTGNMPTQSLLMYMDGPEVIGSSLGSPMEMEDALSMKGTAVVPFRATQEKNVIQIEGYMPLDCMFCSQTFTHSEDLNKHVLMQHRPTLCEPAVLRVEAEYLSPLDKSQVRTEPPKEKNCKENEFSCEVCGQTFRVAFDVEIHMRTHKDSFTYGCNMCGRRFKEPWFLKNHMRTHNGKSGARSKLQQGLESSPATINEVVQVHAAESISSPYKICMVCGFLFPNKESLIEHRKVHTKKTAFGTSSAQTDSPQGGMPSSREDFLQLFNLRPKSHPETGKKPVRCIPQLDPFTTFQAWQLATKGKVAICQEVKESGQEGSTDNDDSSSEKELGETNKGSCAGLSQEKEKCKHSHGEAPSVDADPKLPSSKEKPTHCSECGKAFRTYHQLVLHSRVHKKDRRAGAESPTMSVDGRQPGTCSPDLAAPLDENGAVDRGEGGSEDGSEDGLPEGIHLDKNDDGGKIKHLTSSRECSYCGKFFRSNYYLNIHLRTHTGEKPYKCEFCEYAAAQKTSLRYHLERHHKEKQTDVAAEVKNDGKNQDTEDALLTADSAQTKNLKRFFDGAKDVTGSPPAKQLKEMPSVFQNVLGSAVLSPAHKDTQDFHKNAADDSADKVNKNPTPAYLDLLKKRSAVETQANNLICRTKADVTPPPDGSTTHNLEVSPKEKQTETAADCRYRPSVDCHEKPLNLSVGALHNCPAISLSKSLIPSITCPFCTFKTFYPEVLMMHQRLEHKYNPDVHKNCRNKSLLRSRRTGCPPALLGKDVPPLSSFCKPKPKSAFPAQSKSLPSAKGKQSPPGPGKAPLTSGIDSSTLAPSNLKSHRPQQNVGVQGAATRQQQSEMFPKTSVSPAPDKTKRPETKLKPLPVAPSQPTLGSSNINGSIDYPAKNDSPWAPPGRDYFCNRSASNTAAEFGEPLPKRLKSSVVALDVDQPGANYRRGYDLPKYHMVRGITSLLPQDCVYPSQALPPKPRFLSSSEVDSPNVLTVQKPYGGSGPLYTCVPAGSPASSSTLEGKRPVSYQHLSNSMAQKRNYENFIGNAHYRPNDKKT
active: [5] 0.306
inactive: [1] -0.017 | [2] 0.048 | [3] 0.163 | [4] -0.003

YWHAQ (UniProt P27348)
inactive: [1] -0.031 | [2] 0.009 | [3] -0.152 | [4] -0.089 | [5] -0.083

ZBTB21 (UniProt Q9ULJ3)
inactive: [1] -0.215 | [2] -0.152 | [3] 0.058 | [4] 0.244 | [5] 0.006

YY1 (UniProt P25490)
inactive: [1] 0.013 | [2] -0.006 | [3] -0.033 | [4] -0.015 | [5] 0.084

ZCCHC9 (UniProt Q8N567)
inactive: [1] 0.173 | [2] -0.074 | [3] -0.202 | [4] 0.222 | [5] 0.023

YBX1 (UniProt P67809)
inactive: [1] 0.105 | [2] -0.228 | [3] -0.143 | [4] 0.115 | [5] 0.052

ZNF579 (UniProt Q8NAF0)
inactive: [1] 0.05 | [2] -0.074 | [3] -0.025 | [4] 0.151 | [5] -0.147

ZNF512 (UniProt Q96ME7)
inactive: [2] -0.117 | [5] -0.363

ZRANB2 (UniProt O95218)
inactive: [1] -0.002 | [2] -0.073 | [3] -0.07 | [4] 0.021 | [5] 0.093

YWHAZ (UniProt P63104)
Chain of UniProt P63104 (P63104 whole entry, looked up): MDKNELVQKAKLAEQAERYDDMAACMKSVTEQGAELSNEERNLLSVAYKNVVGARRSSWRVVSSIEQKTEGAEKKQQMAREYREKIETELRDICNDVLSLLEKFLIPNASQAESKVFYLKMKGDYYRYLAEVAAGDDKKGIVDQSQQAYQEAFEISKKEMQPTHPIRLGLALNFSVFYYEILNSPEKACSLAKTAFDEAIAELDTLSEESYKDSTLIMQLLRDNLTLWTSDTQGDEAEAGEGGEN
inactive: [1] -0.012 | [2] 0.035 | [3] -0.031 | [4] -0.033 | [5] -0.025

YPEL5 (UniProt P62699)
inactive: [1] -0.066 | [2] 0.044 | [3] 0.016 | [5] -0.081

ZC3HC1 (UniProt Q86WB0)
inactive: [1] -0.091 | [2] 0.07 | [3] 0.1 | [4] -0.032 | [5] -0.018

YWHAZ (UniProt E7ESK7)
inactive: [1] 0.066 | [2] 0.009 | [4] 0.083 | [5] 0.052

ZER1 (UniProt Q7Z7L7)
inactive: [1] 0 | [2] -0.007 | [3] 0.018 | [4] -0.064 | [5] -0.03

ZNF511 isoform 1 (UniProt Q8NB15)
inactive: [1] -0.015 | [2] -0.128 | [3] 0.064 | [4] -0.123 | [5] 0.102

ZDHHC8 isoform 3 (UniProt Q9ULC8)
inactive: [1] 0.105 | [4] 0

ZNF239 (UniProt Q16600)
inactive: [1] -0.17 | [2] -0.151 | [3] -0.06 | [4] -0.082 | [5] 0.06

ZC3H8 (UniProt Q8N5P1)
Chain of UniProt Q8N5P1 (Q8N5P1 whole entry, looked up): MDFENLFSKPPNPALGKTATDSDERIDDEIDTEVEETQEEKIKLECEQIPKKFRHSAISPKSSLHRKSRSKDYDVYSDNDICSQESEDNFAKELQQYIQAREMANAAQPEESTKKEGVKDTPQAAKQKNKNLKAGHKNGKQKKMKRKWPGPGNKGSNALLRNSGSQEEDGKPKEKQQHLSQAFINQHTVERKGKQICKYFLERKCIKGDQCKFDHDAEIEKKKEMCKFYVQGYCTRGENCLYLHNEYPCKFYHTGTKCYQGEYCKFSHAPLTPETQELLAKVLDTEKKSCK
inactive: [1] 0.095 | [2] -0.089 | [3] -0.084 | [4] 0.091 | [5] 0

YOD1 (UniProt Q5VVQ6)
Chain of UniProt Q5VVQ6 (Q5VVQ6 whole entry, looked up): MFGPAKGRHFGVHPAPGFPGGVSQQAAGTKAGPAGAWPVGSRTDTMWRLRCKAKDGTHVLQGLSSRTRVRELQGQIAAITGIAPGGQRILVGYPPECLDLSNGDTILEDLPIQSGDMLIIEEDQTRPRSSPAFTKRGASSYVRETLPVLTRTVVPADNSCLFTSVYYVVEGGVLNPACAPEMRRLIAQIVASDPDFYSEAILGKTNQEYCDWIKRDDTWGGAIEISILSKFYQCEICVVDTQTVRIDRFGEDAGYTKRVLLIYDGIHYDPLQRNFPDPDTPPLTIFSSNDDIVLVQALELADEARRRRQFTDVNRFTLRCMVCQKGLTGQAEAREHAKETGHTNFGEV
inactive: [1] -0.071 | [2] 0.035 | [3] 0.063 | [4] -0.005 | [5] 0.046

ZMYM3 (UniProt Q14202)
inactive: [1] -0.03 | [2] 0.055 | [3] -0.02 | [4] 0.043 | [5] 0.103

ZW10 (UniProt O43264)
inactive: [1] -0.044 | [2] 0.044 | [3] 0.018 | [4] -0.004 | [5] 0

ZDHHC7 isoform 2 (UniProt Q9NXF8)
inactive: [2] 0.088 | [3] 0.131 | [4] 0.135 | [5] 0.081

YIPF4 (UniProt Q9BSR8)
inactive: [1] -0.027 | [2] 0.001 | [3] -0.019 | [4] 0.027 | [5] 0.046

ZNF580 (UniProt Q9UK33)
inactive: [3] -0.16 | [4] 0.029

ZWILCH (UniProt Q9H900)
inactive: [1] -0.077 | [2] 0.036 | [3] 0.063 | [4] 0.037 | [5] 0.002
